Results taken from the supplement of paper PMC10127200.
Structures can show the parent of a compound that is named as a salt.

Legend:
Assay in all cases: Euclidean distance of Cell Painting phenotypic profile (signed KS, 77 features) to DMSO centroid (dimensionless distance); 5 or 10 uM (library dependent); higher = stronger phenotypic change vs DMSO (phenoactivity)
Conditions in all cases: 48 h
[1] = test system: 786-O
How it was run: (§1)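 Harmony extracted 77 features from 20X confocal images (9 fields/well) of stained cells, scoring each as a signed Kolmogorov-Smirnov statistic against same-plate vehicle wells. The cells, five cancer lines and a healthy fibroblast line, had received library compounds for 48 h at 10 or 5 uM depending on library, with 0.1% DMSO final. Phenoactivity is the Euclidean distance from each plate-position-corrected, correlation-weighted, top-dose replicate-averaged profile to the median vehicle profile.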

[2] = test system: A549
How it was run: as §1

[3] = test system: DU145
How it was run: as §1

[4] = test system: FB
How it was run: as §1

[5] = test system: HEPG2
How it was run: as §1

[6] = test system: OVCAR4
How it was run: as §1

Structure (SMILES)	Euclidean distance [1]	Euclidean distance [2]	Euclidean distance [3]	Euclidean distance [4]	Euclidean distance [5]	Euclidean distance [6]
COC(=O)N1CCN(Cc2cccc(NC(=O)Nc3ccc(C)nc3)c2F)CC1	1.27	1.17	0.538	0.851	0.768	1.28
CC(C)c1noc(N2CCC(COc3ccc(-c4ccc(S(C)(=O)=O)cc4)nc3)CC2)n1	1.17	1.53	0.872	0.701	0.585	0.984
Cc1cn([C@H]2O[C@@H](CO)[C@H](O)[C@H]2F)c(=O)[nH]c1=O [Clevudine]	1.08	0.649	1.79	0.837	0.504	1.03
CCCC(CCC)C(=O)O [Divalproex Sodium]	1.31	0.566	0.425	0.846	0.404	0.812
CC[C@H]1OC(=O)[C@H](C)[C@@H](O[C@H]2C[C@@](C)(OC)[C@@H](O)[C@H](C)O2)[C@H](C)[C@@H](O[C@@H]2O[C@H](C)C[C@H](N(C)C)[C@H]2O)[C@](C)(O)C[C@@H](C)[C@@H]2N[C@@H](COCCOC)O[C@H]([C@H]2C)[C@]1(C)O [Dirithromycin]	0.963	1.37	0.758	1.06	1.27	1.41
O=C(O)c1cc(=O)c2c(OCC(O)COc3cccc4oc(C(=O)O)cc(=O)c34)cccc2o1 [Disodium Cromoglycate]	0.952	0.486	1.78	1.02	0.769	1.05
CC[C@H]1[C@@H](O)[C@@H]2[C@H](CC[C@]3(C)[C@@H]([C@H](C)CCC(=O)O)CC[C@@H]23)[C@@]2(C)CC[C@@H](O)C[C@@H]12 [Obeticholic Acid]	0.797	0.614	0.878	0.944	0.851	0.844
CNC[C@@H](O)c1ccc(O)c(O)c1 [L-Adrenaline]	1.4	0.654	0.94	1.3	0.928	0.954
Fc1ccc(C(c2ccc(F)cc2)N2CCN(C/C=C/c3ccccc3)CC2)cc1 [Flunarizine 2HCl]	0.978	1.16	1.34	0.938	2.13	1.24
O=C(OCc1ccccc1)c1ccccc1 [Benzyl benzoate]	0.857	1.28	0.936	0.794	0.831	1.33
CC(C)(C)[C@H]1CC[C@H](CC2=C(O)C(=O)c3ccccc3C2=O)CC1 [Buparvaquone]	1.16	1.1	1.17	0.844	0.483	1.44
Cn1cc(/C=C/C(=O)c2cccc(F)c2)cc1/C=C/C(=O)NO	1.27	1.61	0.756	1.27	0.359	0.539
Cc1cc(=O)oc2cc(O)ccc12 [4-Methylumbelliferone (4-MU)]	0.739	0.856	0.979	0.746	0.603	0.95
C[C@@H]1O[C@@H](OC[C@H]2O[C@@H](Oc3c(-c4ccc(O)c(O)c4)oc4cc(O)cc(O)c4c3=O)[C@H](O)[C@@H](O)[C@@H]2O)[C@H](O)[C@H](O)[C@H]1O [Rutin]	1.11	0.756	0.783	0.933	0.632	0.909
CS(=O)(=O)c1cccc(C[C@H](NC(=O)c2c(Cl)cc3c(c2Cl)CCN(C(=O)c2ccc4ccoc4c2)C3)C(=O)O)c1 [Lifitegrast]	1.08	0.823	1.53	1.16	0.431	1.27
C[C@@H]1COCCN1c1cc(C2([S@](C)(=N)=O)CC2)nc(-c2cc[nH]c3nccc2-3)n1	2.52	2.73	2.21	3.12	2.29	2.88
N#CC(c1ccnc(OCc2ccc(CN3CCOCC3)cc2)n1)c1nc2ccccc2s1 (stereo not drawn) [Bentamapimod]	1.54	1.83	1.31	1.81	1.38	1.36
Cc1ccccc1N1C(=O)c2cc(S(N)(=O)=O)c(Cl)cc2NC1C (stereo not drawn) [Metolazone]	1.06	0.914	1.26	0.909	0.715	1.05
CCC(=O)O[C@]1(C(=O)SCF)[C@H](C)C[C@H]2[C@@H]3C[C@H](F)C4=CC(=O)C=C[C@]4(C)[C@@]3(F)[C@@H](O)C[C@@]21C [Fluticasone propionate]	1.77	2.26	2.6	1.83	0.813	1.61
C/C=C1/[C@H](O[C@@H]2O[C@H](CO)[C@@H](O)[C@H](O)[C@H]2O)OC=C(C(=O)OC)[C@H]1CC(=O)OCCc1ccc(O)c(O)c1 [Oleuropein]	0.802	0.844	0.63	0.971	0.64	1.46
C[N+](C)(C)CCOC(N)=O [Carbachol]	1.07	1.19	0.687	1.16	0.696	1.56
CCc1c2c(nc3ccc(OC(=O)N4CCC(N5CCCCC5)CC4)cc13)-c1cc3c(c(=O)n1C2)COC(=O)[C@]3(O)CC [Irinotecan HCl Trihydrate]	3.01	3.5	4.47	4.08	3.19	3.1
c1cncc(CN2CCC(n3ncc4c(N5CCOCC5)nc(-c5ccc6[nH]ccc6c5)nc43)CC2)c1	4.57	4.67	4.08	4.59	3.78	3.57
Nc1cc(F)ccc1NC(=O)c1ccc(CNC(=O)/C=C/c2cccnc2)cc1 [Tucidinostat (Chidamide)]	3.36	2.59	2.35	3.31	3.09	2.66

Structure (SMILES)	Euclidean distance [1]	Euclidean distance [2]	Euclidean distance [3]	Euclidean distance [4]	Euclidean distance [5]	Euclidean distance [6]
c1ccc(-c2ccc(C(c3ccccc3)n3ccnc3)cc2)cc1 (stereo not drawn) [Bifonazole]	1.54	1.43	1.19	1.17	0.639	1.31
O=C(c1ccc(OCCCc2c[nH]cn2)cc1)C1CC1 [Ciproxifan]	1.15	1.15	1.03	0.829	0.908	1.15
CCOC(=O)[C@H](CCc1ccccc1)N[C@@H](C)C(=O)N(CC(=O)O)C1Cc2ccccc2C1 [Delapril Hydrochloride]	1	1.15	0.898	1	0.353	1.06
C[C@@H](Nc1cc(F)cc(F)c1)c1cc(C(=O)N(C)C)cc2c(=O)cc(N3CCOCC3)oc12	2.04	1.94	1.72	2.79	0.984	2.9
C[C@]12CCC(=O)C=C1[C@@H]1C[C@@H]1[C@H]1[C@@H]3[C@@H]4C[C@@H]4[C@@]4(CCC(=O)O4)[C@@]3(C)CC[C@@H]12 [Drospirenone]	0.972	0.987	0.866	0.787	0.612	0.995
Clc1ccc(CSC(Cn2ccnc2)c2ccc(Cl)cc2Cl)cc1 (stereo not drawn) [Sulconazole Nitrate]	1.3	1.23	1.07	0.983	1.1	1.31
C=CCc1ccccc1OCC(O)CNC(C)C (stereo not drawn) [Alprenolol hydrochloride]	0.84	0.761	1.36	1.77	0.91	1.07
COc1cc2c(Oc3ccc(NC(=O)C4(C(=O)Nc5ccc(F)cc5)CC4)cc3F)ccnc2cc1OCCCN1CCOCC1	1.39	2.06	1.35	1.52	0.94	3.97
CC1(C)O[C@@H]2[C@@H](CO[C@@]3(COS(N)(=O)=O)OC(C)(C)O[C@@H]23)O1 [Topiramate]	1.24	1.07	0.829	0.965	0.72	0.977
CC(C)(C)C(O)/C=C/c1ccc2c(c1)OCO2 (stereo not drawn) [Stiripentol]	0.796	0.894	1.07	0.983	0.456	0.801
COc1ccc(COc2cc3oc(=O)c4cc(C(C)O)ccc4c3cc2OC)cc1 (stereo not drawn) [Palomid 529 (P529)]	1.8	1.25	1.29	1.02	1.33	1.06
O=C(Nc1ccc(Cl)cc1)Nc1ccc(Cl)c(Cl)c1 [Triclocarban]	2.18	3.14	1.62	1.74	3.53	2.98
O=C(O)COCCN1CCN([C@H](c2ccccc2)c2ccc(Cl)cc2)CC1 [Levocetirizine Dihydrochloride]	0.875	1.39	0.783	1.09	0.867	1.4
N#Cc1cc(NC(=O)C(=O)O)c(Cl)c(NC(=O)C(=O)O)c1 [Lodoxamide Tromethamine]	1.61	1.34	0.792	1.06	0.894	1.01
O=C(COc1ccc(Cl)cc1)N1CCN(Cc2ccc3c(c2)OCO3)CC1 [Fipexide hydrochloride]	1.78	1.13	1.39	1.08	0.573	1.32
Cn1nnnc1SCC1=C(C(=O)O)N2C(=O)[C@@H](NC(=O)[C@H](OC=O)c3ccccc3)[C@H]2SC1 [Cefamandole nafate]	1.06	0.559	1.12	0.954	0.484	0.965
O=C(/C=C\n1cnc(-c2cc(C(F)(F)F)cc(C(F)(F)F)c2)n1)NNc1cnccn1	2.36	3.91	2.72	3.85	2.34	3.83
CN(C)CCC[C@@]1(c2ccc(F)cc2)OCc2cc(C#N)ccc21 [Escitalopram Oxalate]	1.58	1.12	1.67	0.918	0.791	1.43
Clc1ccc(C(Cn2ccnc2)OCc2ccsc2Cl)c(Cl)c1 (stereo not drawn) [Tioconazole]	1.07	0.786	2.41	1.25	1.14	1.44
CCC(=O)NCC[C@@H]1CCc2ccc3c(c21)CCO3 [Ramelteon]	1.15	0.978	–	0.887	1.02	1.07
CCc1cc2c(cc1N1CCC(N3CCOCC3)CC1)C(C)(C)c1[nH]c3cc(C#N)ccc3c1C2=O [Alectinib hydrochloride]	1.42	2.36	–	1.91	0.611	1.42
C=C1C(=O)O[C@@H]2/C=C(\C)CC/C=C(\C)CC[C@@H]12 [Costunolide]	1.27	0.924	–	1.01	1.29	0.93
CC(C)[C@H]1C(=O)N[C@@H](CCCN=C(N)N)C(=O)NCC(=O)N[C@@H](CC(=O)O)C(=O)N[C@H](Cc2ccccc2)C(=O)N1C	4.91	2.03	–	1.25	4.74	2.44
C[C@@H]1C[C@H]2[C@@H]3CCC4=CC(=O)C=C[C@]4(C)[C@@]3(Cl)[C@@H](O)C[C@]2(C)[C@@]1(OC(=O)c1ccco1)C(=O)CCl [Mometasone furoate]	2.05	1.97	–	1.79	0.88	2.18
